From PubChem BioAssay AID652010 (The Scripps Research Institute Molecular Screening Center, 2013)
Among all 370,000 compounds or so, about 4,100 (1.1%) were called active.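 The calls were made as follows: active = inhibition above the mean over all tested compounds plus 3 SD (cut at about 3.6% in these data); inactive = the rest.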 The list comes from a sample in which actives are over-represented; it also holds similar structures and randomly drawn compounds.

Assay: relief of DAX-1 repression of SF-1 activity – cell-based, luminescence, SF-1 (NR5A1), full-length DAX-1, primary screen (AID 652010);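 also: 0% = DAX-1 cells with DMSO and 100% = cells lacking DAX-1 with DMSO; higher inhibition means more luminescence from relief of DAX-1 repression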
Details: HEK293T StAR-luciferase reporter, SF-1/DAX-1 repression relief; at 6.8 µM; hits give high values

| Structure (SMILES) | inhibition |
| --- | --- |
| Cc1cc(OCCCC(=O)NCCN2C(=O)S/C(=C\c3cccnc3)C2=O)ccc1Cl | -0.22% (inactive) |
| Cc1sc2ncnc(N3CCC(C(=O)Nc4nc5ccc(Cl)cc5s4)CC3)c2c1C | 4.32% (active) |
| CCC(CO)Nc1cccc2c1S(=O)(=O)N(Cc1cn(Cc3ccccc3C(F)(F)F)nn1)Cc1ccccc1O2 (stereo not drawn) | 0.53% (inactive) |
| O=C(NCc1cccs1)c1ccc2c(c1)ncn2C1CCCC1 | 0.35% (inactive) |
| Cc1cc(N=Nc2ccc3ccccc3c2)ccc1O | 4.24% (active) |
| COc1ccc(CNC(=O)c2ccc3oc(C(C)C)nc3c2)cc1 | 3.41% (inactive) |
| O=C1/C(=C\Nc2ccccc2)CCN1c1ncccn1 | 0.43% (inactive) |
| O=C(COC(=O)c1cc(=O)[nH]c2ccccc12)NCc1cccc(Cl)c1 | -1.15% (inactive) |
| CCNC(=O)c1sccc1-n1cccc1 | -0.31% (inactive) |
| CC(C)c1ccc(Nc2ncccc2C#N)cc1 | 5.5% (active) |
| Cc1cc(N)n2nc(-c3ccc(C(C)(C)C)cc3)cc2n1 | 5.95% (active) |
| COC(=O)c1ccc(CNC(=O)c2ccc3oc(C(C)C)nc3c2)cc1 | 4.25% (active) |
| O=C(CSc1nnc(-c2ccccn2)n1-c1ccc(Cl)cc1)Nc1ccccc1-c1ccccc1 | -0.72% (inactive) |
| N=c1c2c3c(sc2nc2n1CCCCC2)CCCC3 | 0.02% (inactive) |
| CS(=O)(=O)N(CC(=O)Nc1ccc(F)cc1)C1CCCCC1 | -0.02% (inactive) |
| Cc1ccccc1CN1CCCCC(NC(=O)Nc2ccccc2F)C1=O (stereo not drawn) | -2.67% (inactive) |
| CCCCCCN1CCS(=O)(=O)N(Cc2ccc(C(F)(F)F)cc2)C(C(=O)OC)C1 (stereo not drawn) | -0.72% (inactive) |
| Cc1ccc(C(=O)N/N=C/c2sc(=O)n(Cc3cccc(C(=O)O)c3)c2Cl)cc1 | -0.16% (inactive) |
| Cc1ccc(CSc2nnc(SCC(=O)NN=Cc3cc(Br)ccc3F)s2)cc1 | -0.52% (inactive) |
| CC(C)c1ccc(C=NNc2ccc([N+](=O)[O-])cn2)cc1 | 4.69% (active) |

| Structure (SMILES) | inhibition |
| --- | --- |
| O=S1(=O)c2ccc(Br)cc2-n2nncc2CN1Cc1cccc(Cl)c1 | -0.73% (inactive) |
| COc1ccc(CCNC(=O)COC(=O)Cc2ccccc2F)cc1 | 5.57% (active) |
| O=C(NC(=S)Nc1ccc(Br)cc1F)C1CCCCC1 | 3.34% (inactive) |
| O=C(CSc1cccc[n+]1[O-])NCCCc1ccccc1 | -0.54% (inactive) |
| CCOc1ccc(N2CC(C(=O)NCc3ccccn3)CC2=O)cc1 (stereo not drawn) | -0.17% (inactive) |
| COc1ccc(C(=O)C2CCCN(C(=O)c3cc(C)on3)C2)cc1F (stereo not drawn) | -0.49% (inactive) |
| COC(=O)[C@]12C[C@H](CC(=O)N3CCOCC3)C(=O)N(Cc3ccc(Cl)cc3Cl)C1=C[C@H](C(C)C)O[C@@H]2C1CC1 | -0.52% (inactive) |
| Cc1cc(C)c(C)c(S(=O)(=O)N2CCN(C(=O)c3ccc4c(=O)n5c(nc4c3)CCC5)CC2)c1C | 5.04% (active) |
| Fc1cnc(N2CCOCC2)nc1NCc1ccccc1 | 0.22% (inactive) |
| Cc1sc(NC(=O)c2ccc3ncsc3c2)c(C(N)=O)c1C | 10.2% (active) |
| CCc1ccc(NC(=O)N2CCc3ccccc3C2)cc1 | 6% (active) |
| Cc1ccnc(NC(=O)Cn2ccc([N+](=O)[O-])n2)c1 | 0.11% (inactive) |
| CCc1nonc1NC(=O)c1oc2ccc(Cl)cc2c1C | 0.27% (inactive) |
| Cn1c(=O)c([N+](=O)[O-])c(Oc2ccccc2)c2ccccc21 | -1.48% (inactive) |
| COc1ccc(CN2CCCC(C(=O)c3ccc(Cl)cc3)C2)cc1Cn1cncn1 (stereo not drawn) | 0.63% (inactive) |
| O=c1[nH]c(-c2ccccc2)cn1C1CCN(Cc2ccc(-c3nc4ccc(F)cc4nc3-c3ccccc3)cc2)CC1 | -0.54% (inactive) |
| COc1ccc([N+](=O)[O-])cc1C1NN=C(c2cccc3ccccc23)S1 (stereo not drawn) | 0.7% (inactive) |
| COc1ccc(/C=C2\CC3(OC(C)=O)CCCN2C3)cc1 (stereo not drawn) | 1.13% (inactive) |
| COc1ccc(Nc2ncc(F)c(N3CCOCC3)n2)cc1 | 4.78% (active) |
| O=C(NCc1ccco1)C1CCCN(S(=O)(=O)c2ccc(Cl)s2)C1 (stereo not drawn) | -1.13% (inactive) |

| Structure (SMILES) | inhibition |
| --- | --- |
| Cc1ccc2nc(-c3ccc(NC(=O)CN(C)S(=O)(=O)c4ccccc4)cc3)sc2c1 | 3.65% (active) |
| CC(C)(C)NS(=O)(=O)c1ccc(NC(=O)C2CCCO2)cc1 (stereo not drawn) | -0.07% (inactive) |
| COc1ccc(-c2ccc(CN3C(CC(C)C)C(=O)N(Cc4cn(CC5CCCCC5)nn4)CCS3(=O)=O)cc2)cc1 (stereo not drawn) | 2.67% (inactive) |
| CC(C)c1ccc(/C=C2\NC(=O)NC2=O)cc1 | 0.05% (inactive) |
| CCN(c1ccccc1)S(=O)(=O)c1ccc(OCC(=O)N2CCCC2)cc1 | 4.72% (active) |
| CCCCn1nc(C(=O)N2CCc3ccccc32)c2ccccc2c1=O | -1% (inactive) |
| O=C(Nc1ccc2c(c1)OCCO2)C(C1CC1)N1CCC(Cc2ccccc2)CC1 (stereo not drawn) | -0.46% (inactive) |
| O=C(NCCc1c[nH]c2ccccc12)OCc1cn(-c2c(F)cccc2F)nn1 | -0.6% (inactive) |
| O=S(=O)(Nc1cccc(-c2ccc(N3CCOCC3)nn2)c1)c1ccc(Cl)c(Cl)c1 | 0.25% (inactive) |
| O=C1CC[C@@H](COc2ccc3[nH]cc(-c4ccccc4)c3c2-c2ccccc2)N1 | -0.82% (inactive) |
| O=C(NCCCc1ccccc1)c1cc(COc2c(F)cccc2F)on1 | 1.02% (inactive) |
| COC(=O)[C@]12C[C@H](CC(=O)NCc3ccccc3)C(=O)N(Cc3ccccc3)C1=C[C@H](COCc1ccccc1)O[C@@H]2C | -0.43% (inactive) |
| Cc1ccccc1Nc1nc(N)nc(CSc2nnc3ccccn23)n1 | 0.79% (inactive) |
| CC(=O)N1C[C@@H](CO)[C@@H](N(C)C(=O)C(C)(C)C)C[C@H]1c1ccccc1Br | 0.98% (inactive) |
| CCOC(=O)c1ccc(NC2Nc3cc(C)nn3S2)cc1 (stereo not drawn) | -0.27% (inactive) |
| CC(=O)Nc1cccc(C(=O)OCC(=O)c2ccc3c(c2)OCO3)c1 | 13.7% (active) |
| CC[C@]12c3[nH]c4cc(CCC(=O)N(C)C)ccc4c3CCN1C(=O)[C@@H](CC(=O)NCCCn1ccnc1)C[C@@H]2C(=O)N1CCN(C(=O)C2CC2)CC1 | -0.23% (inactive) |
| Clc1ccc(-n2c(SC/C=C/c3ccccc3)nnc2-c2ccco2)cc1 | -1.85% (inactive) |
